Shown are actives, neighbours in structure and some others; about 1.9% of the full set was active somewhere.
PP1 counter: counter-screen for PP5 inhibitors: inhibitors of human PP1-alpha; P62136; purified PP1alpha, OMFP fluorescence; inhibition, % at 6.7 µM; 320,000 compounds, 0.9% hits; AID 2235;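 active = inhibition above the mean inhibition of all tested compounds plus 3 SD, computed separately for each screening campaign, cut at about 15% in these data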
Cardio protect: protects H9c2 cardiomyocytes from peroxide injury; H2O2 injury protection, ATPLite, 2 h; protection from H2O2 cell death, % at 20 µM; 360,000 compounds, 0.63% hits;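 active = compounds giving at least 50% protection of heart cells from peroxide-induced death in the single-dose screen, raw or plate-pattern-corrected value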
PP5 inh: inhibitors of human protein phosphatase 5 (PP5); purified PP5c, OMFP substrate fluorescence; inhibition, % at 6.7 µM; 320,000 compounds, 0.18% hits;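 active = inhibition above the campaign's mean inhibition across all tested compounds plus 3 SD, cut at about 9.5% in these data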
ATG4B inh: blocks human ATG4B protease cleavage of LC3 substrate; Q9Y4P1; ATG4B cleavage of LC3-PLA2, NBD-HPC fluorescence, 1 h; inhibition, % at 8.33 µM; 340,000 compounds, 0.51% hits; AID 504462; in the data active = inhibition above about 40%
Target sequence (Q9Y4P1 whole entry, looked up): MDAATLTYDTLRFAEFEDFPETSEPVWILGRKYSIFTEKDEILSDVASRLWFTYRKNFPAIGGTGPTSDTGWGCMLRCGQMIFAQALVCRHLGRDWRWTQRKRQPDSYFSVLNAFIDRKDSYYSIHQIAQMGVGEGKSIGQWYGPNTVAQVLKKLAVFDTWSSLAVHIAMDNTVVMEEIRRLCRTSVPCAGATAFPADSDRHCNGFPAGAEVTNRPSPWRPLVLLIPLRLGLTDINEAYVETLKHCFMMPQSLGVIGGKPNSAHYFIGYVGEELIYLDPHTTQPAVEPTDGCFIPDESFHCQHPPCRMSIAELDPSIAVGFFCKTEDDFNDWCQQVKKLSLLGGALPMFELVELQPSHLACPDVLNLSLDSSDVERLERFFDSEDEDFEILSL
Of the large screens only hits and unclear results are named; the others gave an inactive call.

CCN(CC(=O)NCc1cccs1)C(=O)c1ccc(-c2cccc(C(F)(F)F)c2)o1	none
NS(=O)(=O)c1ccc(NC(=O)COC(=O)CN2C(=O)C3CC=CCC3C2=O)cc1 (centres undefined)	none
Nc1cc(=O)[nH]c2ncnn12	none (no result: PP1 counter, PP5 inh)
Cc1ccc(C)n1/N=C1/NC(=O)CS1	ATG4B inh 41
COc1cc(/C=N/NC(=O)c2cncc(Br)c2)cc([N+](=O)[O-])c1O	PP1 counter 17
COc1cc2c(cc1OC)C(c1ccc3c(c1)OCO3)C1=C(CC(C)(C)CC1=O)N2 (centres undefined)	Cardio protect 72
Cc1ccc2nc(N3C(=O)C(O)=C(C(=O)c4ccc(C)o4)C3c3ccco3)sc2c1 (centres undefined)	PP1 counter 16
COCCN1Cc2cccc(C(=O)Nc3cccc(-c4nc5ccccc5[nH]4)c3)c2C1=O	Cardio protect 54
O=C(Nc1nc(-c2ccccc2)cs1)C1COc2ccccc2O1 (centres undefined)	none
O=C(N/N=C/c1ccccc1O)c1ccncc1	Cardio protect 59
Cc1cccc(CNC(=O)c2ccc3c(c2)N(C)CCS3)c1	none
O=C(Nc1ccc(-c2nc3ccccc3[nH]2)cc1)c1ccc2c(c1)OCO2	PP1 counter 15
CCOC(=O)c1c(C)oc2c1c1c(c3ccccc32)OCN(Cc2ccccn2)C1	Cardio protect 54
O=C1CCC(=O)N1c1ccc(-c2nc3sc4c(c3c(=O)o2)CCC4)cc1	none
O=[N+]([O-])c1ccc(S(=O)(=O)N2CCN(c3ccnc4cc(Cl)ccc34)CC2)cc1	PP1 counter 17
Cc1ccc(CN(C(=O)CNC(=O)c2cccs2)C(C(=O)NCC2CCCO2)c2ccccc2)cc1 (centres undefined)	Cardio protect 91
CCCC(C)c1nnc(NC(=O)COc2ccc3c(c2)OCO3)s1 (centres undefined)	PP1 counter 16
Cc1ccc(NC(=O)CCC(=O)N/N=C/c2cc([N+](=O)[O-])ccc2O)cc1	Cardio protect 64
CCCCc1ccc(NC(=O)CSCc2cc(=O)[nH][nH]2)cc1	PP1 counter 16
COc1cccc(CN2CCC(C(=O)Nc3ccc(-c4cccc(C)c4)cc3)CC2)c1O	none
O=C(Nc1ccc2nc(-c3ccccc3)[nH]c2c1)c1ccco1	none
O=C(N/N=C/c1cc([N+](=O)[O-])ccc1O)C(O)(c1ccccc1)c1ccccc1	Cardio protect 61
C#CCOc1nc(Nc2cccc([N+](=O)[O-])c2)nc(OCC#C)n1	Cardio protect 56
CC1(C)CC(=O)C2=C(C1)N(CCN1CCOCC1)C1=C(C(=O)CC(C)(C)C1)C2c1ccc(Cl)cc1	Cardio protect 52
CCC/C(O)=C1\C(=O)CC(C)(C)CC1=Nc1cccc([N+](=O)[O-])c1	none
CC(=C/c1ccc(C(C)C)cc1)/C=N/NC(=O)c1ccncc1	Cardio protect 58
COc1nnc(-c2ccc(C)c(S(=O)(=O)NCCO)c2)c2ccccc12	Cardio protect 62
CCCCOc1ccc(C(=O)Nc2ccc(N3CCN(C(=O)C(C)C)CC3)cc2)cc1	none
CS(=O)(=O)Nc1ccc(-c2ccc3nccn3c2)cc1	Cardio protect 52 (no result: PP1 counter, PP5 inh, ATG4B inh)
COc1cccc(OCC(=O)NNC(=O)c2ccc3ccccc3c2)c1	none
O=C(N/N=C/c1ccccc1O)c1cc[n+]([O-])cc1	Cardio protect 54
CCCCCCN1C(=O)CC(NC(=O)OCC2c3ccccc3-c3ccccc32)C/C=C\C1C(C)C (centres undefined)	none (no result: PP1 counter, PP5 inh)
O=C(CCC(=O)N(CC(=O)NC1CCCC1)c1cccc(F)c1)Nc1nccs1	none
COc1ncnc2c1ncn2CCCNCC(C)c1ccccc1 (centres undefined)	none (no result: PP1 counter, PP5 inh, ATG4B inh)
O=C(N=Nc1c(O)[nH]c2ccccc12)c1cc(NS(=O)(=O)c2cccs2)cc(NS(=O)(=O)c2cccs2)c1	PP1 counter 16
Cc1ccc2c(c1)CCCO[C@]21O[C@H](CCO)C[C@H](O)[C@H]1O	none (no result: PP1 counter, PP5 inh, ATG4B inh)
Cn1nc([N+](=O)[O-])c(C(C#N)c2ccccn2)c(Cl)c1=O (centres undefined)	none
COc1ccc(Nc2nnc(SCc3cc(=O)n4ccsc4n3)s2)cc1	Cardio protect 63
Cc1ccc2nc(N3C(=O)C(O)=C(C(=O)c4ccco4)C3c3ccc(O)cc3)sc2c1 (centres undefined)	PP1 counter 15 (no result: ATG4B inh)
O=C(CCCC(=O)Nc1cccc(Br)c1)N/N=C/c1cc([N+](=O)[O-])ccc1O	PP1 counter 16
Cc1ccc(-c2[nH][nH]c(=O)c(=O)c2N=Nc2ccccc2)cc1	none
COc1cc(NC(=O)c2ccc3c(c2)S(=O)(=O)N=C2CCCCCN23)cc(OC)c1	none
Cc1ccnc2nc(C(=O)OCC(=O)c3ccc(NC(=O)CC(C)C)cc3)nn12	none (no result: PP1 counter, PP5 inh)
COc1ccc(-c2c(-c3cc(OC)cc(OC)c3)n(C)c3ccc(-c4ccc(N(C)C)nc4)cc23)cc1	none
